High-throughput results deposited in PubChem by The Scripps Research Institute Molecular Screening Center.
TEAD-YAP inh = TEAD-YAP interaction inhibition. HEK-TIYL cells, TEAD-Gal4/YAP UAS-luciferase luminescence. inhibition, % at 9.12 µM. 640,000 compounds, 1.4% hits. AID 1259422; in the data active = inhibition above about 32%;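 note: 0% = median of test compound wells and 100% = reference inhibitor wells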
MITF inh = inhibitors of human MITF. O75030. AlphaScreen MITF homodimerization, bead proximity signal. inhibition, % at 2.6 µM. 650,000 compounds, 0.91% hits. AID 1259374; in the data active = inhibition above about 50%;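 note: 0% = vehicle wells with protein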
FBW7 activator = human FBW7 E3 ligase activation, primary screen | Q969H0 | AlphaScreen FBW7–phospho-cyclin E peptide binding, activator screen | normalized activity (activation), % at 26.1 µM | 650,000 compounds, 0.13% hits | AID 1259310; in the data active = normalized activity above about 1.9%;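 note: purified mutant Fbw7 with reduced substrate affinity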
GPR151 ag = activators of human GPR151; 650,000 compounds, 1% hits; activation, % at 11.2 µM; Q8TDV0; AID 1508602; PathHunter beta-arrestin GPR151 cells, luminescence; in the data active = activation above about 4.9%;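 note: 0% = median of compound wells and 100% = cells with positive control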
Target sequence (Q8TDV0 whole entry, looked up): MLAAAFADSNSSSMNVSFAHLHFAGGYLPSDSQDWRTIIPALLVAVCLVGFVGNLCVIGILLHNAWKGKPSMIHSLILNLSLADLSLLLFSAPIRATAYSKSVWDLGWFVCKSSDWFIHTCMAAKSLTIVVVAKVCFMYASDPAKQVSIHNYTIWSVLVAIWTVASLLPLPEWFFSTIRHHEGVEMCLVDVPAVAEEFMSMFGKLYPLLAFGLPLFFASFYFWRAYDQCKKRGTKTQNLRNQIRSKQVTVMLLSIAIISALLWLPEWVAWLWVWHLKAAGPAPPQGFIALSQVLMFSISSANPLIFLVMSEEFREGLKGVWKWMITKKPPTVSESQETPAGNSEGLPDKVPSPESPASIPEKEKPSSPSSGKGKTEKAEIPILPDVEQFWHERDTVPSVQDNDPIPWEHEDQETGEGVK
GPR151 conf act = human GPR151 activation, confirmation screen. shares compounds with GPR151 ag. AID 1508609. 6,700 tested, under 10 active. GPR151 PathHunter beta-arrestin cells, luminescence, 90 min; % of EA-reagent control over plate median. activation, % at 11.2 µM;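 active = mean percent activation across replicates above the confirmation screen cutoff of 4.91%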
GPR119 ag = counter-screen for GPR151 activators: effect on human GPR119; GPR119 PathHunter beta-arrestin cells, luminescence, 90 min; 0 = compound-well median, 100 = enzyme-acceptor control; 6,700 compounds, 0.3% hits; shares compounds with GPR151 ag; activation, % at 11.2 µM;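 active = mean percent activation in the counterscreen above 29.09%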;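 note: counterscreen on off-target GPR119 to flag nonselective hits from the GPR151 activator screen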
Numbers without * were called inactive. Sampled rows, rich in hits. Any-hit rate of the full collection: about 3.4%.

How did Cn1/c(=N/C(/N=c2\sc3ccccc3n2C)c2ccc([N+](=O)[O-])cc2)sc2ccccc21 (stereo unspecified) do in these assays?
TEAD-YAP inh: -45; MITF inh: 20; FBW7 activator: 1; GPR151 ag: 0

How did O=C(c1ccco1)N1CCN(c2nccnc2NS(=O)(=O)c2ccccc2)CC1 do in these assays?
TEAD-YAP inh: -6; MITF inh: 6; FBW7 activator: 0; GPR151 ag: -1

What do the screens show for `CCC(C)(C)C1CCC(NC(=O)C(=O)Nc2ccccc2)CC1` (stereo unspecified)?
TEAD-YAP inh: -14; MITF inh: 8; FBW7 activator: 0; GPR151 ag: 6.3*; GPR151 conf act: 0; GPR119 ag: -5

What do the screens show for `CCOc1cc(C(=O)Nc2ccccc2N2CCOCC2)cc(OCC)c1OCC`?
TEAD-YAP inh: 5; MITF inh: -2; FBW7 activator: 0; GPR151 ag: 5.8*; GPR151 conf act: 0; GPR119 ag: -9

What do the screens show for `C=CCNC(=O)COc1c(C)cc(Br)cc1C`?
TEAD-YAP inh: 1; MITF inh: -10; FBW7 activator: 0; GPR151 ag: 12*; GPR151 conf act: 0; GPR119 ag: 2

How did COc1cc(/C=C2/C(=N)N3C(c4ccccc4)=CSC3=NC2=O)ccc1OCc1ccccc1 do in these assays?
TEAD-YAP inh: -19; MITF inh: 5; FBW7 activator: 0; GPR151 ag: -1

How did CCOC(=O)C1C(=O)C=C(c2ccc(C)cc2)CC1c1ccccc1OCC (stereo unspecified) do in these assays?
TEAD-YAP inh: 3; MITF inh: 15; FBW7 activator: 0; GPR151 ag: 5.3*; GPR151 conf act: 0; GPR119 ag: 0

How did CCc1ccc(N(C)S(=O)(=O)c2ccc3[nH]cc(C(=O)N4CCN(c5ccccc5)CC4)c(=O)c3c2)cc1 do in these assays?
TEAD-YAP inh: -1; MITF inh: 3; FBW7 activator: 0; GPR151 ag: 0

What do the screens show for `CCOC(=O)c1c(-c2ccc(Cl)cc2)csc1NC(=O)COc1ccc(F)cc1`?
TEAD-YAP inh: 4; MITF inh: -19; FBW7 activator: 0; GPR151 ag: -1

Results for O=C(Nc1ccc(F)cc1)N[C@H]1C[C@H]2C(=O)N[C@@H](Cc3ccc(Cl)cc3)C(=O)N2C1 ?
TEAD-YAP inh: 8; MITF inh: 4; FBW7 activator: 0; GPR151 ag: 1

Results for CCOC(=O)c1c(C)n(C)c2c1cc(O)c1ccccc12 ?
TEAD-YAP inh: -14; MITF inh: 6; FBW7 activator: 0; GPR151 ag: 6.1*; GPR151 conf act: 1; GPR119 ag: 5

Results for CCOC(=O)C1(CCOC)CCN(C2CCN(c3ccc(F)cc3)CC2)CC1 ?
TEAD-YAP inh: 1; MITF inh: 4; FBW7 activator: 0; GPR151 ag: 2

What do the screens show for `COc1cc(CNC2CCCC2)cc2c1OCO2`?
TEAD-YAP inh: -8; MITF inh: 45; FBW7 activator: 0; GPR151 ag: 1

How did COc1ncc(-c2cncc(-c3cccc(O)c3)n2)c(OC)n1 do in these assays?
TEAD-YAP inh: -33; MITF inh: 7; FBW7 activator: 0; GPR151 ag: 13*; GPR151 conf act: 1; GPR119 ag: 6

Results for CCc1ccc(C2NC(=O)C(O)=C2C(=O)c2cccs2)cc1 (stereo unspecified) ?
TEAD-YAP inh: -26; MITF inh: 20; FBW7 activator: 0; GPR151 ag: 0

Results for COc1ccc(-c2cc(C(F)(F)F)n3ncc(C(=O)Nc4ccc(Br)cc4)c3n2)cc1OC ?
TEAD-YAP inh: -12; MITF inh: -8; FBW7 activator: 0; GPR151 ag: 0

What do the screens show for `COc1cc(Br)c(C2C(C#N)=C(N)Oc3cc4c(cc32)OCO4)cc1OC` (stereo unspecified)?
TEAD-YAP inh: -3; MITF inh: 4; FBW7 activator: 0; GPR151 ag: 9.1*; GPR151 conf act: 0; GPR119 ag: 3

How did Cc1cc(C)c2c(N)c(C(=O)N3CCN(c4ncccn4)CC3)sc2n1 do in these assays?
TEAD-YAP inh: -5; MITF inh: 4; FBW7 activator: 0; GPR151 ag: 0

Results for COc1ccc(/C(C)=N/NC(=O)CNC(=O)c2ccccc2O)cc1 ?
TEAD-YAP inh: -6; MITF inh: 4; FBW7 activator: 0; GPR151 ag: 5.3*; GPR151 conf act: -1; GPR119 ag: -8
